# CtBP-E1A inh: blocks the CtBP interaction with E1A. AlphaScreen GST-E1A/His-CtBP binding, 1536-well; active compounds read low. activity change, % (no concentration beside the values). actives 0.49% (n = 340,000). AID 651724
#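 AlphaScreen with 125 nM GST-E1A and 125 nM His-CtBP (5X stocks) in Tris pH 8.0, 300 mM NaCl, BSA, Tween 20, TCEP. Compounds preincubated 2 h at 37 deg C, then glutathione donor/nickel acceptor beads added for 1 h at 37 deg C in dark.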
# PI5P4Ka inh: blocks human PI5P4K alpha kinase activity | PI5P4Kalpha enzyme, ADP-Glo luminescence, 60 min; active compounds read low | P48426 | AID 652105 | max response, % | actives 1.2% (n = 330,000); active = max response of -50% or lower; inconclusive = between -30% and -50%; inactive = -30% or higher; also: value at the top dose of about 77 µM
#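 Quantitative HTS of the MLSMR library against PI5P4Kalpha with substrate. ATP added last at 5 microM final; room temperature, 60 minutes. Remaining ATP depleted, ADP converted and read as luminescence.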
# PI4K2A inh: PI4K2A (human) kinase inhibition. Q9BTU6. AID 1346378. actives 0.13% (n = 420,000). activity change, negative = inhibition, % at 76.9 µM. purified PI4K2A, ADP-Glo luminescence, 1 h; active compounds read low; in the data active = activity change below about -50%; inconclusive = mostly about -30% to -49%;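 also: -100% = wells without enzyme as full effect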
# Target sequence (Q9BTU6 whole entry, looked up): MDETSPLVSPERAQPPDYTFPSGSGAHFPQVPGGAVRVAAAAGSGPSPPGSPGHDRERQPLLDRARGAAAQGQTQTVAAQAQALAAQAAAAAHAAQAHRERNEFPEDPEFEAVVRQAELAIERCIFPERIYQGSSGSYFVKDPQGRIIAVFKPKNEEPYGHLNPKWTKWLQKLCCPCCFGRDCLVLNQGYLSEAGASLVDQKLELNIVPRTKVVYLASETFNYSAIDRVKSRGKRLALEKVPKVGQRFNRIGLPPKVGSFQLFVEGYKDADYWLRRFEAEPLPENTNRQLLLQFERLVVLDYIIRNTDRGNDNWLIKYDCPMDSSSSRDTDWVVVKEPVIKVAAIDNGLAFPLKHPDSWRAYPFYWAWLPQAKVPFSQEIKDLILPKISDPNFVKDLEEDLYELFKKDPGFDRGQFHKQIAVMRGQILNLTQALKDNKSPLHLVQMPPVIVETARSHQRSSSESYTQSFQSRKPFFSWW
#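 PI4K2A activity was measured by ADP-Glo luminescence: enzyme (4 ug/mL stock) and phosphatidylinositol (1.2 mM stock) in Tris pH 7.5/MgCl2/EGTA/Triton X-100 buffer were reacted with ATP (300 microM stock) for one hour at ambient temperature.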
# pAkt inh: inhibitors of Akt phosphorylation. Neuro2A IGF-stimulated pAkt S473 HTRF, 20 min; active compounds read low. activity change, % for hits at 50 µM. actives 0.32% (n = 360,000); in the data active = activity change below about -80%; inconclusive = mostly about -51% to -80%
#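 Single-point screen (50 µM final compound) in Neuro2A cells stimulated 20 min with 6 nM IGF at 37 deg C. After lysis, Ser473-phosphorylated Akt read by HTRF (ex 330 nm, em 615/665 nm) as the 665/615 ratio.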
# Six1-Eya2 inh: blocks human Six1 binding to Eya2; actives 0.56% (n = 360,000); AlphaScreen GST-Six1/His-Eya2 binding, biochemical; active compounds read low; Q15475+O00167; activity change, % (no concentration beside the values)
#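 AlphaScreen luminescence read after one hour at 37 °C in darkness. Pin-transferred compounds met GST-Six1 and His-Eya2 protein (5X stock 250 nM/500 nM) plus glutathione donor and Ni-chelate acceptor beads (5X, 50 ug/mL).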
# ADP-Glo counter: counter-screen for PI5P4K inhibitors: ADP-Glo detection interference, no enzyme | shares compounds with PI5P4Ka inh | Potency, µM (doses to about 76.9 µM), for inactives: top-dose activity change, negative = inhibition, actives largely listed as inhibitors | AID 743285 | ADP-Glo detection counter-screen, luciferase luminescence, no enzyme | 1,100 tested, under 10 active; active = well fitted curve in the direction sought with a large enough effect; inconclusive = small, poorly fitted or top-dose-only effect, or another doubt; inactive = no such curve, though single readings can be large or run the other way
# Starred values were filed as active, the others as inactive; i = inactive; ? = inconclusive; / = not tested or not shown; ! = not confirmed by another sample. Hits are enriched below; roughly 1.8% of the tested compounds scored in any of these assays. Rule as the data show it, unless noted: active = activity change below about -65%; inconclusive = mostly about -30% to -63%; inactive = weaker than that. Unless noted, % is scaled to controls: 0 for no effect and ±100 for the full control effect.
SMILES,CtBP-E1A inh,PI5P4Ka inh,PI4K2A inh,pAkt inh,Six1-Eya2 inh,ADP-Glo counter
COc1cc(C2CC(=O)N3CN(Cc4ccco4)CSC3=C2C#N)ccc1OCc1ccccc1 (stereo unspecified),-6.1,-59.3*,-4.8,i,3.6,3.0%
CC1CCc2c(sc3ncnc(NS(=O)(=O)c4cccs4)c23)C1 (stereo unspecified),-8.9,-54.7*,-5.5,i,-5.7,2.0%
CSc1ncc(CN2CCCCC2C(=O)Nc2ccc(Oc3ccccc3)nc2)cn1 (stereo unspecified),-4.0,-3.6,2.7,i,-26.9,/
CCN(CC(=O)Nc1ccc(NC(C)=O)cc1)C(=O)c1cc2c(s1)CCCC2,2.3,-50.4*,-8.0,i,3.6,-6.4%
COc1ccc(/C(N)=C/C(=O)C(C)(C)C)cc1,1.7,/,1.8,i,-1.6,/
O=C(CCCn1c(=O)oc2ccccc21)Nc1ccccc1,0.8,0.3,-3.4,i,-4.1,/
COCCn1nnnc1C(c1ccccc1OC)N1CCN(c2ccccc2F)CC1 (stereo unspecified),8.2,0.6,-0.6,i,9.6,/
Fc1ccc(COc2cccc3cccnc23)cc1,22.3,3.4,1.8,i,4.7,/
CCOc1ccc(OCc2ccc(C(=O)N3CCOCC3)cc2)cc1,-2.5,-53.7*,2.2,/,-2.8,-4.8%
Cc1ccc(-c2cc(C(=O)O)c3cc(Br)ccc3n2)o1,-8.5,-68.8*,-13.2,i,?,0.1%
COC(=O)c1ccccc1NC(=O)N1CCN(S(C)(=O)=O)CC1,11.7,1.2,5.2,i,3.1,/
COc1cccc(C(=O)Nc2ccc(C(=O)c3ccccc3)cc2)c1,/,-3.6,0.9,i,-2.7,/
NC(=O)c1ccc(N2CCN(S(=O)(=O)c3cccs3)CC2)c([N+](=O)[O-])c1,/,0.4,-0.6,i,-5.8,/
Cc1cc(C(=O)Nc2sccc2C#N)c2ccccc2n1,-15.4,-72.7*,-3.7,i,-17.3,1.2%
COc1ccc(S(=O)(=O)N2CCN(C(=O)C3COc4ccccc4O3)CC2)cc1 (stereo unspecified),3.9,-73.8*,-7.6,i,-20.2,3.9%
CC1=Nc2ccc(C)cc2/C1=C/c1c(N)n2nc(CC(=O)N3CCOCC3)sc2nc1=O,/,-16.7,2.5,/,?,/
Cc1ccc(-c2csc(NC(=O)c3ccc(C)o3)n2)cc1,-8.4,0.2,1.3,i,-1.0,/
O=C(N/N=C/c1cc([N+](=O)[O-])ccc1O)c1cc(-c2ccccc2)nc2ccccc12,-27.4,-19.6,1.8,i,?,/
CN(CC(=O)N1CCN(Cc2ccccc2)CC1)C(=O)Cc1cccc2ccccc12,9.3,4.6,-2.4,i,0.2,/
NC(=O)c1c(NC(=O)c2cc3ccccc3o2)sc2c1CCC2,-6.5,-55.9*,-5.6,i,-2.4,-13.6%
O=C(CCS(=O)(=O)c1ccc2c(c1)NC(=O)CS2)NCCc1ccc(Cl)cc1,3.2,-59.8*,-2.2,i,5.6,-0.1%
Fc1cccc(Cc2c(-c3ccco3)nc3ccc(Br)cn23)c1,0.8,-63.7*,?,i,?,-4.3%
COc1ccccc1N=Nc1nc(-c2ccccc2)c(-c2ccccc2)[nH]1,12.5,-3.2,2.1,i,?,/
N#Cc1c(NC(=O)CSc2ncccn2)oc(-c2ccccc2)c1-c1ccccc1,23.7,-58.2*,-7.9,i,-0.4,5.8%
COc1ccc(CCn2c(O)cc3nn(-c4nc5ccccc5s4)c(=O)c-3c2C)cc1,2.0,-80.9*,-26.5,i,-17.5,2.7%
SMILES,CtBP-E1A inh,PI5P4Ka inh,PI4K2A inh,pAkt inh,Six1-Eya2 inh,ADP-Glo counter
CC(=O)N1CN(CCCn2ccnc2)Cc2c1sc1c2CCCC1,-10.7,10.3,-0.4,i,-6.5,/
O=[N+]([O-])c1ccc2c(c1Nc1ccccc1)=NC1(CCCCC1)N=2,?,-2.5,4.7,i,?,/
CCOC(=O)Cc1[nH]nc2c1C(c1cccc(OC)c1OC)C(C#N)=C(N)O2 (stereo unspecified),-0.8,-0.9,-3.9,i,5.0,/
CCN(CC)C(=O)Cn1cc(/C=C(\C#N)C(=O)N2CCN(c3ccccc3)CC2)c2ccccc21,-0.2,/,2.2,i,-11.0,/
Cc1ccc(-c2csc(NS(=O)(=O)c3cccc(F)c3)n2)o1,-4.1,-67.7*,-2.1,i,-24.6,1.9%
CCCC1C(=O)N(c2ccccc2)C1c1ccccc1 (stereo unspecified),6.9,11.4,-5.8,i,17.5,/
N#Cc1c(NC(=O)CCC(=O)O)sc2c1CCCC2,-9.0,-0.6,-4.5,/,3.8,/
CN(C)S(=O)(=O)c1cccc(NC(=S)NC(=O)c2ccco2)c1,0.1,2.3,6.8,i,-0.6,/
CCc1ccccc1N1CSC2=C(C#N)C(c3ccccc3F)CC(=O)N2C1 (stereo unspecified),9.4,-60.0*,-3.2,i,-3.8,-7.9%
Cc1ccc(CNc2ncnc3ccc(-c4ccc(CO)o4)cc23)o1,/,/,-17.7,/,/,4.6%
CC(C)(C)[C@H]1C=C(C(=O)N2CCOCC2)O[C@@H](OCc2ccc(CO)cc2)C1,5.0,0.5,-0.7,i,6.0,3.2%
COc1ccc2nc(C)cc(SCC(=O)N/N=C/c3cccc4ccccc34)c2c1,-3.0,/,-3.1,i,-2.1,/
COc1ccc(-c2csc(Nc3cccnc3)n2)cc1OC,-1.1,-0.9,3.5,i,-10.0,/
COc1cc(OC)cc(-c2nnc(NC(=O)CCS(=O)(=O)c3ccc(C)cc3)o2)c1,?,-50.4*,-15.8,i,-15.0,1.9%
COc1cc(CN2CC(=O)N(c3ccc(C)c(C)c3)C2=S)cc(OC)c1OC,-0.8,5.7,-1.3,i,-12.0,/
CC(C)(C)C1=Nn2c(nnc2-c2n[nH]c3c2CCC3)SC1,-17.0,-61.1*,-23.7,i,-17.4,1.4%
CCCCCCCCN1C(=O)[C@H](CC(=O)NCc2ccc(C)o2)C[C@@]2(C(=O)OC)CC(C)(C)CC=C12,1.8,-51.0*,-4.0,i,-9.2,-1.0%
CCOc1cc(C(N)=O)cc(Br)c1OCc1ccccc1,9.1,-1.6,-1.7,i,-0.8,/
CCc1nnc(NC(=O)c2cc(-c3ccc(C)o3)nc3ccccc23)s1,?,-54.7*,-3.5,i,-22.1,5.2%
Cc1csc(NC(=O)CSc2sc3c(O)cc(=O)[nH]c3c2C#N)n1,-24.3,-80.8*,-8.1,i,?,4.9%

# Bioassay records: PubChem BioAssay, National Center for Advancing Translational Sciences (NCATS)
